Our source for the growth values is PubChem BioAssay (NCI).

Compounds without any hit were thinned out: in the full panel of roughly 83,000, 20% have a hit.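 Testing used 96-well plates and a 48-hour single-concentration exposure. Example: -40 means 40% of the starting cells died.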 Unmarked numbers belong to inactive results. Activity calls are given as the source filed them. Rule for the calls: active = growth percent below 10; inactive = the rest.

Test systems include SR leukemia; RPMI-8226 leukemia; OVCAR-8 ovarian; OVCAR-5 ovarian; OVCAR-4 ovarian; SK-OV-3 ovarian; IGROV1 ovarian; OVCAR-3 ovarian; HS 578T breast; NCI/ADR-RES ovarian.
What all share (assay): NCI-60 one-dose screen, 48 h (100 = growth as untreated, 0 = no growth, -100 = all killed)
What all share (settings): 10 µM unless noted

With `Cc1cccc(C)c1NC(=O)CSC(=S)N1CCN(CCOCCO)CC1`, the growth was 102% with SR leukemia; 108% with RPMI-8226 leukemia; 106% with OVCAR-8 ovarian; 96.9% in the test on OVCAR-5 ovarian; 102% in the test with OVCAR-4 ovarian; 110% with SK-OV-3 ovarian. The growth in the test on IGROV1 ovarian was 96.5%; in the test on OVCAR-3 ovarian, 102%; in the test on HS 578T breast, 104%; in the test with NCI/ADR-RES ovarian it was 99.5%.

`CC(=O)O[C@H]1CC[C@]2(C)[C@H]3CC=C4[C@@H]5[C@H](C)[C@@H](C)CC[C@]5(C(=O)NCCNCCNCCN)CC[C@@]4(C)[C@]3(C)CC[C@H]2C1(C)C`: the growth with SR leukemia is -5.48% (active); with RPMI-8226 leukemia it was 42.3%; in the test on OVCAR-8 ovarian it was 96%; in the test on OVCAR-5 ovarian, 96.1%; with OVCAR-4 ovarian, 95.2%; with SK-OV-3 ovarian, 106%. For the same molecule, the growth in the test on IGROV1 ovarian was 57%; in the test with OVCAR-3 ovarian, 89.8%; in the test with HS 578T breast, 95.4%; in the test on NCI/ADR-RES ovarian, 89.8%.

As for `CC(C)(C)c1[nH]nc2c1C(c1cc3ccccc3[nH]c1=O)Nc1cc(C(=O)OCc3ccccc3)ccc1N2` (stereo not given), the growth in the test with SR leukemia was 38.9%; with RPMI-8226 leukemia, 53.6%; with OVCAR-8 ovarian, 64.9%; in the test with OVCAR-5 ovarian, 87.8%; in the test with OVCAR-4 ovarian, 54.3%; with SK-OV-3 ovarian, 83%. The growth with IGROV1 ovarian was 78.5%; in the test with OVCAR-3 ovarian, 49.2%; with HS 578T breast, 66.6%; with NCI/ADR-RES ovarian, 86.8%.

Regarding `Cc1ccc2oc(=O)cc(-c3sc(N4CCCCC4)nc3-c3ccccc3)c2c1`, the growth in the test on SR leukemia was 77.3%; in the test on RPMI-8226 leukemia, 99.9%; in the test on OVCAR-8 ovarian, 98.4%; in the test with OVCAR-5 ovarian, 102%; in the test on OVCAR-4 ovarian it was 92.4%; with SK-OV-3 ovarian, 86.9%. Moreover, the growth is 59.9% with IGROV1 ovarian, 97.2% in the test with OVCAR-3 ovarian, 96.7% with HS 578T breast and 98.4% in the test on NCI/ADR-RES ovarian.

As for `CCN1CCN(C(=O)[C@]23CC[C@@H](C)[C@H](C)[C@H]2C2=CC[C@@H]4[C@@]5(C)C/C(=C/c6cccc(OC)c6OC)C(=O)C(C)(C)[C@@H]5CC[C@@]4(C)[C@]2(C)CC3)CC1`, the growth in the test with SR leukemia was 5.2% (active); in the test on RPMI-8226 leukemia, 15.4%; in the test on OVCAR-8 ovarian it was 50.3%; in the test with OVCAR-5 ovarian, 67.8%; with OVCAR-4 ovarian, 24.5%; in the test with SK-OV-3 ovarian, 68.6%. Besides, the growth with IGROV1 ovarian was 60.7%; in the test on OVCAR-3 ovarian, 31.2%; with HS 578T breast, 67.6%; in the test on NCI/ADR-RES ovarian it was 35.3%.

Regarding `CC(C)C[C@@H](NC(=O)[C@@H](Cc1ccccc1)NC(=O)c1cnccn1)B1O[C@H]2[C@H](O)[C@@H](C(=O)NCCCC[C@@H]3NC(=O)[C@@H](Cc4ccccc4)NC(=O)[C@H](CC(=O)O)NC(=O)CNC(=O)[C@H](CCCN=C(N)N)NC3=O)O[C@@H](CN)[C@H]2O1`, the growth in the test on SR leukemia was 1.66% (active); in the test on RPMI-8226 leukemia, 0.803% (active); with OVCAR-8 ovarian it was -42.6% (active); in the test with OVCAR-5 ovarian it was -19.2% (active); in the test with OVCAR-4 ovarian, -27.9% (active); in the test with SK-OV-3 ovarian, -42.2% (active). Besides, the growth is 4.07% (active) in the test with IGROV1 ovarian, -55.3% (active) in the test with OVCAR-3 ovarian, 4.75% (active) in the test with HS 578T breast and 7.01% (active) with NCI/ADR-RES ovarian.

`COc1ccc(-c2n/c(=C\c3c(O)[nH]c4ccc(OC)cc34)cc3c2=Nc2ccccc2-3)cc1`: the growth with SR leukemia is 7.13% (active); with RPMI-8226 leukemia, -38.5% (active); with OVCAR-8 ovarian it was 11.8%; in the test on OVCAR-5 ovarian, 135%; in the test on OVCAR-4 ovarian it was -42.1% (active); with SK-OV-3 ovarian, 114%. The growth in the test with IGROV1 ovarian was 98.3%; in the test on OVCAR-3 ovarian it was -57.5% (active); in the test on HS 578T breast, 26.1%; with NCI/ADR-RES ovarian, 4.41% (active).

For the molecule `Clc1ccc(Cn2cc(-c3nc4ccc(Br)nc4n3Cc3ccc(Cl)cc3)c3cccnc32)cc1`, the growth in the test on SR leukemia is 61%; in the test on RPMI-8226 leukemia, 67.6%; with OVCAR-8 ovarian it was 77.2%; with OVCAR-5 ovarian, 96.9%; in the test on OVCAR-4 ovarian, 87.6%; in the test on SK-OV-3 ovarian it was 80.9%. Moreover, the growth is 77.3% with IGROV1 ovarian, 93.5% in the test with OVCAR-3 ovarian, 92.7% in the test with HS 578T breast and 90.8% in the test with NCI/ADR-RES ovarian.

`Cc1nc([P+](c2ccccc2)(c2ccccc2)c2ccccc2)c(Sc2sc(-c3ccccc3)nc2[P+](c2ccccc2)(c2ccccc2)c2ccccc2)o1`: the growth is 18.6% in the test with SR leukemia; -7.25% (active) with RPMI-8226 leukemia; 8.83% (active) in the test with OVCAR-8 ovarian; 41.3% in the test with OVCAR-5 ovarian; -1.77% (active) in the test with OVCAR-4 ovarian; -12.2% (active) in the test on SK-OV-3 ovarian. Moreover, the growth is 10.3% with IGROV1 ovarian, -1.45% (active) with OVCAR-3 ovarian, 14% in the test with HS 578T breast and 75% with NCI/ADR-RES ovarian.

Regarding `COC(=O)[C@]12CC[C@@H](C)[C@H](C)[C@@H]1C1=CC[C@@H]3[C@@]4(C)C[C@@H](O)[C@H](O)[C@@](C)(CO)C4=CC[C@@]3(C)[C@]1(C)CC2`, the growth in the test on SR leukemia is -24.8% (active); in the test with RPMI-8226 leukemia it was -15.2% (active); in the test with OVCAR-8 ovarian, -22.9% (active); with OVCAR-5 ovarian it was -66% (active); with OVCAR-4 ovarian, -55.5% (active); with SK-OV-3 ovarian it was -5.82% (active). Further, the growth is -40% (active) in the test with IGROV1 ovarian, -61.8% (active) in the test on OVCAR-3 ovarian, -35.1% (active) in the test with HS 578T breast and -45.6% (active) in the test with NCI/ADR-RES ovarian.

Consider `O=C(NO)c1ccc(Cn2c(=O)n(-c3ccccc3)c(=O)c3ccccc32)cc1`, for which the growth in the test with SR leukemia is 7.9% (active); with RPMI-8226 leukemia, 14.8%; in the test with OVCAR-8 ovarian it was -6.49% (active); in the test with OVCAR-5 ovarian, 62.2%; with OVCAR-4 ovarian, 18.7%; in the test on SK-OV-3 ovarian, 26.3%. For the same molecule, the growth is 33.5% in the test on IGROV1 ovarian, 24.2% in the test with OVCAR-3 ovarian, 57.8% in the test with HS 578T breast and 101% in the test on NCI/ADR-RES ovarian.

Take `CC1(C)C(=O)/C(=C\c2ccccn2)C[C@]2(C)[C@H]3CC[C@@H]4[C@@H](C(=O)/C=C/c5ccccn5)CC[C@@]4(C)[C@]3(C)CC[C@@H]12`: the growth in the test on SR leukemia is 3.7% (active); in the test on RPMI-8226 leukemia it was -5.71% (active); in the test on OVCAR-8 ovarian it was 15.5%; in the test on OVCAR-5 ovarian, -21.7% (active); in the test with OVCAR-4 ovarian it was -1.54% (active); in the test with SK-OV-3 ovarian, 35.1%. Further, the growth is -52% (active) in the test on IGROV1 ovarian, -69% (active) with OVCAR-3 ovarian, 15.1% with HS 578T breast and 0.68% (active) in the test with NCI/ADR-RES ovarian.
